Measured values published in PubChem BioAssay AID651640 (Broad Institute, 2012).
Out of some 350,000 compounds screened, about 6,000 (1.7%) were called active. Inconclusive results (about 5%) are left out. Cut-off read from the data, not from the text of the source: active = CPE inhibition above about 20% (passing the limit was not always enough); inconclusive = no clear call, values can overlap the other calls; tested in BHK-21 cells. For the sample, actives were picked, then their nearest neighbours and some compounds at random.

Experiment: inhibitors of DENV2 cytopathic effect, primary screen, cell-based, plate reader, single concentration (AID 651640);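 note: 0% = median of neutral control wells and 100% = median of positive control wells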
Details: DENV2-infected cells, cytopathic effect rescue, at 9.99 µM, hits give high values

CPE inhibition, active:
Cc1noc(C)c1S(=O)(=O)Nc1ccc2c(c1)CC(=O)N([C@@H](C)CO)C[C@@H](C)[C@@H](CN(C)C(=O)Nc1ccc(C(F)(F)F)cc1)O2 46.5%, O=C(NCc1ccccc1)[C@H]1CCCN1C(=O)[C@@H]1CCCN1C(=O)c1ccc(Cl)cc1Cl 40.8%, COc1ccccc1S(=O)(=O)N[C@@H]1C=C[C@H](CC(=O)NCc2cccc(F)c2)O[C@H]1CO 41.8%, O=C(NC[C@@H]1N[C@@H](CO)[C@H]1c1ccc(-c2cccnc2)cc1)c1cccc(F)c1 41.5%, Cc1ccc(S(=O)(=O)N(Cc2cccc([N+](=O)[O-])c2)C(=O)N2CCN(C)CC2)cc1 56.8%, C[C@@H](NC(=O)C[C@@H]1CC[C@@H]2[C@H](COC[C@@H](O)CN2C(=O)Nc2cccc(F)c2)O1)c1ccccc1 24.3%, COc1ccc(NC(=O)N(C)C[C@H]2OCCCC[C@H](C)Oc3ccc(NC(=O)c4ccncc4)cc3C(=O)N([C@H](C)CO)C[C@@H]2C)cc1 21.4%

CPE inhibition, inactive:
C[C@@H]1CN([C@@H](C)CO)C(=O)c2cccc(NS(=O)(=O)c3ccc(F)cc3)c2O[C@H]1CN(C)S(=O)(=O)c1cccs1 -1.22%, COCC(=O)Nc1ccc2c(c1)[C@@H]1C[C@H](CC(=O)NCc3ccc(Cl)cc3)O[C@H](CO)[C@@H]1O2 2.48%, CO[C@H]1CN(C)C(=O)c2ccc(NC(=O)Nc3c(C)noc3C)cc2OC[C@@H](C)NC[C@H]1C 1.98%, COc1ccc(CC(=O)Nc2nc(-c3ccc(F)c(F)c3)cs2)cc1OC -4.33%, Cc1ccc(S(=O)(=O)N[C@H]2CC[C@@H](CC(=O)NCc3ccc(Cl)c(Cl)c3)O[C@H]2CO)cc1 -6.75%, O=C(C[C@H]1C=C[C@@H](NC(=O)Nc2cc(F)ccc2F)[C@H](CO)O1)NCCCN1CCOCC1 -8.14%, O=C(C[C@@H]1C=C[C@@H](NC(=O)c2ccccn2)[C@@H](CO)O1)NCc1cc(F)cc(F)c1 -1.09%, COc1ccc2sc(-c3ccccc3OC)c(-c3ccc(OCCN4CCCC4)cc3)c2c1 -8.2%, O=C(NC1CCC1)[C@H]1[C@H](CO)[C@H]2Cn3c(ccc(C4=CCCCC4)c3=O)[C@@H]1N2CC1CC1 -0.675%, CO[C@H]1CN(C)C(=O)c2cc(NS(C)(=O)=O)ccc2OC[C@H](C)N(C(=O)C2CCCC2)C[C@H]1C -6.55%, C[C@H]1CN([C@@H](C)CO)C(=O)Cc2cc(NC(=O)Nc3ccc(C(F)(F)F)cc3)ccc2O[C@H]1CN(C)Cc1ccc(C(=O)O)cc1 16.5%, CCS(=O)(=O)N1CC2(CN(Cc3cc(F)ccc3F)[C@@H](CO)c3c2c2ccc(OC)cc2n3C)C1 -8.85%, COc1ccccc1CCNC(=O)CN1C(=O)NC2(CCCC2)C1=O -7.14%, COCC(=O)N1CC(=O)N2[C@H](C1)[C@@H](c1ccc(C#Cc3cccc(OC)c3)cc1)[C@@H]2CO -1.66%, C[C@@H]1CN([C@H](C)CO)C(=O)c2cc(NS(=O)(=O)c3cccs3)ccc2O[C@@H](C)CCCCO[C@@H]1CN(C)S(=O)(=O)c1cccs1 -4.08%, CCc1nc2c(OCc3cccc(OC)c3)cccn2c1N(C)C(=O)C(C)C 3.81%, CCN1[C@@H]2Cn3c(ccc(-c4cccc(OC)c4)c3=O)[C@H]1[C@@H](C(=O)N(C)C)[C@@H]2CO -1.41%, C[C@H](CO)N1C[C@H](C)[C@H](CN(C)Cc2ccc(C(=O)O)cc2)Oc2ccc(NS(=O)(=O)c3cn(C)cn3)cc2CC1=O -5.77%, COCC#Cc1ccc([C@@H]2[C@@H](CO)N3C(=O)CN(C(=O)C4CCCC4)C[C@@H]23)cc1 -7.7%, COc1ccc(-c2sc3ccccc3c2-c2ccc(OCCN3CCOCC3)cc2)cc1 9.44%, C[C@@H]1CN([C@H](C)CO)C(=O)c2cc(NC(=O)NC3CCCCC3)ccc2O[C@H]1CN(C)C(=O)Nc1ccccc1 1%, COc1ccc(-c2cc(NC=O)c3ncc(-c4cccc(C(=O)N(C)C)c4)n3c2)c(OC)c1 -8.87%, Cc1cccc(-c2ccc([C@@H]3[C@H](CO)N4CCCCN(Cc5ccncc5)C[C@@H]34)cc2)c1 -6.55%, CC(=O)N1[C@H](CO)[C@@H](c2ccccc2)[C@@H]1CN(CC(C)C)C(=O)c1ccccn1 -9.41%, Cc1ccc(S(=O)(=O)NCC[C@H]2CC[C@@H](NS(=O)(=O)c3ccccc3Cl)[C@H](CO)O2)cc1 -7.15%, O=C(Cc1cccnc1)N1CC(=O)N2[C@@H](CO)[C@@H](c3ccc(C#CC4CCCCC4)cc3)[C@@H]2C1 6.08%, COc1ccc2c3c(n(C)c2c1)[C@@H](CO)N(C(C)=O)CC31CCN(Cc2nccs2)CC1 -1.04%, Cc1ccc(S(=O)(=O)N[C@H]2C=C[C@@H](CC(=O)NCCc3ccncc3)O[C@@H]2CO)cc1 -2.51%
